# Screens as filed in PubChem BioAssay.
# TAR Tat displ: TAR RNA-Tat peptide displacers, HIV-1, primary screen, biochemical, FRET, FAM/TAMRA-labeled Tat. HIV-1 TAR RNA, Tat peptide displacement FRET; active compounds read high. z-score (test concentration not listed). 0.6% of 100,000 active; active = z-score of 3 or more in at least 2 runs
# CDC25B CDK2 inh: primary biochemical HTRF screen for blockers of M-phase inducer phosphatase 2 binding to CDK2/cyclin A | z-score (concentration not given with the values) | P30305+P24941 | 0.72% of 94,000 active | HTRF CDC25B-CDK2/CyclinA binding, anti-His/anti-Flag; active compounds read high; in the data active = z-score above about 3.2
# Starred values were filed as active, the others as inactive; . = not tested or not shown. Shown are actives, neighbours in structure and some others; about 0.93% of the full set was active somewhere.
SMILES,TAR Tat displ,CDC25B CDK2 inh
COc1ccc(C)cc1NS(=O)(=O)c1ccc(-c2cc(C(F)(F)F)on2)s1,1.27,.
COc1ccc(-n2nnc(-c3nc(-c4ccc(C)cc4)no3)c2N)cc1Cl,-0.06,.
Cc1cc(NC(=O)c2cc3c(=O)n4cccc(C)c4nc3n2C)ccc1Br,-2.19,.
NC(N)=NS(=O)(=O)c1ccc(N/C=C\C(=O)c2ccc3ccccc3c2)cc1,.,17.6*
BrC=C=CCN(CC=C=CBr)Cc1ccccc1,.,4.3*
CCOC(=O)C1=C(C)Nc2nc3ccccc3n2C1c1cc(F)cc(F)c1 (stereo unspecified),-0.35,-1.52
O=C(O)c1cc(=O)c2ccccc2[nH]1,0.48,-0.32
Cc1cc(N)c(-n2cc3c(c2-c2ccccc2Br)c(=O)n(C)c(=O)n3C)cc1C,1.01,-2.38
COC(=O)c1c(C)oc2ccc(NS(=O)(=O)c3ccc(Cl)cc3)cc12,0.19,-0.32
Cc1ccc(CNc2ccc3c(c2)nc(C)n3C)cc1,1.15,-1.78
O=C(NC(C(=O)O)C12CC3CC(CC(C3)C1)C2)c1cccs1 (stereo unspecified),.,0.12
COc1cscc1C(=O)Nc1cc(C(F)(F)F)cc(C(F)(F)F)c1,.,-0.73
COc1cc(OC)c2nc(C)c3c(c2c1)CN(C(=O)Nc1cccc(C(F)(F)F)c1)C3,.,15.1*
CCN(CC)CCOc1ccc2c(c1)C(=O)c1cc(OCCN(CC)CC)ccc1-2,0.27,.
CC1CN(Cc2nc3c(c(=O)[nH]c(=O)n3C)n2Cc2ccc(F)cc2)CC(C)O1 (stereo unspecified),-0.58,-1.19
O=C(N/N=C\c1c(Cl)cccc1Cl)c1nc(CS(=O)(=O)c2ccc(Cl)cc2)no1,.,-2.05
O=C(Nc1nccs1)c1cc(N2C(=O)C3C4CCC(C4)C3C2=O)ccc1Cl (stereo unspecified),.,-1.86
CCn1cnc2cc(NCc3ccco3)ccc21,0.58,15.7*
Cc1ccc2c(=O)c(C(=O)O)c[nH]c2n1,19.6*,1.51
CSc1cccc(NC(=O)CSc2nc(-c3ccc4c(c3)OCO4)nc3cc(=O)[nH]n23)c1,21.9*,.
O=C(O)COc1ccc2c(c1)C(=O)c1cc(OCC(=O)O)ccc1-2,7.22*,-0.19
Cc1nc2c(-c3ccc(F)cc3)c(C)nn2c(C)c1CCC(=O)N1CCCC1,.,0.36
O=C(NCc1ccco1)C(=O)NCC(c1cccs1)S(=O)(=O)c1ccc(F)cc1 (stereo unspecified),1.03,.
O=S(=O)(NCCc1csc2nc(-c3ccccc3F)nn12)c1ccc(F)cc1,1.05,.
COc1cccc2c1c(NS(=O)(=O)c1cccc3nonc13)nn2C,.,-2.01
SMILES,TAR Tat displ,CDC25B CDK2 inh
Cc1cc(C)cc(NC(=O)CSc2nc(-c3ccccc3)nc3cc(=O)[nH]n23)c1,0.65,.
Cc1cc(S(=O)(=O)N2CCC(c3nnc(-c4ccccc4C)o3)CC2)ccc1F,1.6,-1.85
NCCc1ccc(O)c(O)c1,24.6*,-0.08
Cn1cc(S(=O)(=O)c2ccccc2)c(=O)c2cc(F)ccc21,21.2*,-1.56
Cn1nc(C(C)(C)C)cc1C(=O)Sc1ccccc1,.,-0.58
COCCCNC(=O)Nc1ccc2sc(NC(=O)C3CCCCC3)nc2c1,-0.17,.
O=C1c2ccccc2C(=O)N1c1cccc(-c2csc(Nc3cccc4ccccc34)n2)c1,.,18.8*
O=C1c2oc3ccc(Cl)cc3c(=O)c2C(c2ccc(O)cc2)N1Cc1ccc2c(c1)OCO2 (stereo unspecified),0.45,-0.93
COc1ccc2cc(C(=O)Nc3ccc(Cl)cc3)sc(=O)c2c1OC,6.36*,0.18
COc1ccc(-c2noc(-c3nnn(-c4ccc(OC)cc4)c3N)n2)cc1,1.02,.
O=C(Nc1ccc(Br)cc1)N1CCSc2ncccc21,0.44,.
COc1cc2c(NC3CCN(C)CC3)nc(N3CCCN(C)CC3)nc2cc1OCCCN(C)C,12.4*,.
Cc1c(C(=O)NC2CCCCC2)oc2ccc3c(c12)C(O)CC1(CCCCC1)O3 (stereo unspecified),0.76,-2.83
CCCCCc1c(C)nn(-c2nc(CC(=O)Nc3nc(C)cs3)cs2)c1C,-1.32,-1.65
O=C(NCc1ccccc1)c1sc(=S)n2c1[nH]c(=O)c1ccccc12,8.36*,.
NC(N)=NS(=O)(=O)c1ccc(N/C=C\C(=O)c2ccc(F)cc2)cc1,.,-1.58
O=C(Nc1ccc2[nH]c(=O)c(=O)[nH]c2c1)c1ccco1,0.22,0.67
Cc1ccccc1N1CSC2=C(C#N)C(c3cccs3)CC(=O)N2C1 (stereo unspecified),0.89,5.09*
COc1ccc(C2CC(=O)N3CN(C)CSC3=C2C#N)c(OC)c1 (stereo unspecified),-1.32,5.17*
Cc1c(C(=O)CC#N)sc2ccc(Cl)cc12,.,-0.26
O=C(NCc1nnnn1-c1ccccc1)NC1CCCCC1,1.64,.
CN1C(C(=O)NCc2ccc(F)cc2)=CC(c2ccc(F)cc2)=NS1(=O)=O,1.47,-2.65
O=c1nc(/C=C/c2ccc(O)c(O)c2)oc2ccccc12,18.2*,-0.52
O=C(Nc1cnc2ccccc2c1)c1ccco1,0.67,.
O=C(CCc1cc(Cl)no1)Nc1nccs1,1.27,-0.65
SMILES,TAR Tat displ,CDC25B CDK2 inh
CC(=O)NCCNC(=O)c1ccc(NC2=NC3CS(=O)(=O)CC3S2)cc1 (stereo unspecified),11.2*,.
O=C(c1cccs1)N1CCN(Cc2cc(=O)n3[nH]c(-c4ccccc4)nc3n2)CC1,1.37,.
Cc1cc(C)n(Cc2ccc(C(=O)Nc3nnc(Cc4cn(C)c5ccccc45)s3)o2)n1,1.63,.
O=C1CC(c2cccs2)Cc2nc(NCCSc3ccc(Cl)cc3)ncc21 (stereo unspecified),0.17,21.3*
Cc1cc2c(cc3n2CC(C)(C(=O)NC2CCCCC2)N(C2CCCCC2)C3=O)o1 (stereo unspecified),2.79,.
COC(=O)c1ccc2nnsc2c1,.,-1.29
Cn1c(C(=O)NCc2ccccn2)cc2c(=O)n3ccccc3nc21,.,-0.05
COc1ccc(OC)c(C2CC(=O)N3CN(c4ccc(F)cc4)CSC3=C2C#N)c1 (stereo unspecified),-2.08,3.97*
COc1ccc(/C=C/c2cc(O)cc(O[C@@H]3O[C@H](CO)[C@@H](O)[C@H](O)[C@H]3O)c2)cc1O,0.87,.
CCCc1cc(=O)n2[nH]c(-c3ccco3)nc2n1,1.27,.
CCOc1ccc(OCC)c(NS(=O)(=O)c2cc(-c3csc(C)n3)ccc2C)c1,1.56,.
CCC(=O)N1c2ccccc2NC2=C(C(=O)CC(C)(C)C2)C1CC1CC=C(C)C1(C)C (stereo unspecified),-0.49,0.3
CCSc1ncc2c(=O)n(CC(=O)NC3CCCC3)cnc2n1,0.72,.
Cc1ccc(S(=O)(=O)NCCc2sc(-c3ccc(Cl)cc3)nc2C)s1,1.16,.
CCn1cc(C(=O)N2CCc3ccccc3C2)c(=O)c2cc(S(=O)(=O)N3CCC(C)CC3)ccc21,0.58,14.9*
CC(=O)C[n+]1cccc2cccc(O)c21,.,2.21
CC12CN3CC(c4ccccc4)(CN(C1)C3c1ccccc1O)C2=O (stereo unspecified),-1.3,-0.68
COc1ccc(-c2cc(C3CCN(c4nc(N)c5cc(OC)c(OC)cc5n4)CC3)[nH]n2)cc1OC,.,19.8*
COC(=O)C1=C(C(=O)OC)SC(=C2C(=S)C(C)(C)Nc3ccc(C)cc32)S1,1.63,17.9*
CCOC(=O)c1cc(S(=O)(=O)N(C)CC(=O)NC2CCCCC2)cn1C,0.95,.
CC1=C(c2ccccc2)S(=O)(=O)N=C1N1CCN(c2ccccn2)CC1,-0.9,-2.85
Cc1ccc(-c2nnc3sc(/C=C/c4ccco4)nn23)cc1,19.7*,14.3*
CCC(=O)Nc1ccc2c(c1)sc(=O)n2C,1.07,.
CC(=O)Nc1ccc(NC(=O)c2nccnc2C(=O)O)cn1,.,11.4*
CCOC(=O)c1nn(-c2ccc(Cl)cc2)c(=O)c2c(N)scc12,-2.95,18.4*
O=S(=O)(c1ccccc1)c1cnc2ccc(Cl)cc2c1N1CCCC1,0.16,-0.64
